HIF-2a inh: blocks HIF-2a reporter activity | 786-0 RCC cells HIF-2a reporter, luciferase luminescence, overnight | inhibition, % at 18.8 µM | 0.72% of 360,000 active | AID 624352;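 active = inhibition of the luminescence signal of 40% or more relative to plate controls, in a single-dose primary screen at 18.75 µM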
TWEAK-Fn14 inh: TWEAK-Fn14 signaling inhibition | TWEAK-stimulated Fn14 reporter cells, luciferase luminescence, 8 h | inhibition, % at 10 µM | 2% of 360,000 active; in the data active = inhibition above about 50%
TRAIL sens C8: sensitizes caspase-8 expressing cells to TRAIL; NB7+C8 cells + TRAIL, ATPlite viability luminescence; inhibition (viability loss, TRAIL sensitization), % at 10 µM; 1% of 360,000 active;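 active = compounds causing at least 50% loss of cell viability in the single-dose screen, relative to plate controls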
HSP90 inh: blocks HSP90-mediated luciferase refolding in reticulocyte lysate; Rabbit reticulocyte lysate, luciferase refolding luminescence, 3 h; inhibition, % at 5.6 µM; 0.91% of 290,000 active;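 active = inhibition above the screen-wide mean plus 3 SD, computed separately per campaign, cut at about 16% in these data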;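 note: 0% = DMSO wells and 100% = 60 µM geldanamycin wells; inhibitors lower the luminescence because luciferase stays unfolded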
aSyn UTR inh: MLPCN primary screen, SNCA 5' untranslated region; alpha-synuclein 5'UTR reporter, inhibitor activity; inhibition, % (tested at 7.5 µM); 0.82% of 300,000 active; in the data active = inhibition above about 60%;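 note: H4 neuroglioblastoma cells stably carrying SNCA 5'UTR luciferase fusion; 0% = DMSO wells and 100% = positive control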
TROY signal inh: blocks TROY-dependent signaling in reporter cells; Q293 LMP1-TROYcd NF-kB luciferase reporter, 4 h; inhibition, % at 10 µM; 0.98% of 360,000 active; AID 1347056;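 active = compounds whose plate-normalised and pattern-corrected inhibition of the luciferase reporter signal at the single screening dose is 50% or more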
HSP90 confirm: confirmation of HSP90 inhibitors. shares compounds with HSP90 inh. rabbit reticulocyte lysate, luciferase refolding luminescence, 3 h. inhibition, % at 5.9 µM. 64% of 2,300 active; in the data active = inhibition above about 18%;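 note: 0% = vehicle wells and 100% = reference inhibitor wells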
luciferase ctr: blocks native firefly luciferase in HSP90 counter-screen; shares compounds with HSP90 inh; purified native firefly luciferase, luminescence; inhibition, % at 5.9 µM; AID 1847; 48% of 2,300 active;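 active = inhibition above the mean inhibition of all tested sample wells plus 3 SD, cut at about 10% in these data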;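 note: 0% = DMSO with luciferase and 100% = wells lacking luciferase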
Target sequence (P08659 whole entry, looked up): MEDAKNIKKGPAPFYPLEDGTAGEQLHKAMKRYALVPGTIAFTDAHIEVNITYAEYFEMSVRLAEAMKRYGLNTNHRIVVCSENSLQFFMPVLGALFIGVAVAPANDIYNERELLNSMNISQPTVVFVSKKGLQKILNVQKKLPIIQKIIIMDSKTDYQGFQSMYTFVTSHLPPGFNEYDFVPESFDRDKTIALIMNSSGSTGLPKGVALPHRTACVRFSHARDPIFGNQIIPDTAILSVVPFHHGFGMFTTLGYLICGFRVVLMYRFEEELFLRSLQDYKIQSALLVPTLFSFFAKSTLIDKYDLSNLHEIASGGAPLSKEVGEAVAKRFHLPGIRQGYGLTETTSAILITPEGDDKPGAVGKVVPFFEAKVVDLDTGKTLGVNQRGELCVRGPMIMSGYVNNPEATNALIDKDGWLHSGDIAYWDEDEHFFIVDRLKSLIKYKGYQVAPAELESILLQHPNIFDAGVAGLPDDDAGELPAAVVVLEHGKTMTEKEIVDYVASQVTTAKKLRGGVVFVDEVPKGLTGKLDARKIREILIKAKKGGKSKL
* marks the source's active call; other numbers are inactive results; / = no result shown. Only some compounds are listed: those with a hit (about 3.9% of all), similar ones and a draw of the others.

SMILES | HIF-2a inh | TWEAK-Fn14 inh | TRAIL sens C8 | HSP90 inh | aSyn UTR inh | TROY signal inh | HSP90 confirm | luciferase ctr
CCOC(=O)C1=CN(Cc2ccco2)S(=O)(=O)NC1CC (stereo not drawn) | 5 | -8 | -12 | / | / | 4 | / | /
O=C(CCNC(=O)c1ccccc1Cl)NCCc1ccc(Cl)cc1 | 14 | 14 | -5 | 0 | -7 | 6 | / | /
CCn1cc(CN2CCCC(C(=O)Nc3cccc(-n4cccn4)c3)C2)cn1 (stereo not drawn) | 11 | -12 | -13 | / | / | 4 | / | /
Cc1cccc(C)c1NC(=O)NS(=O)(=O)c1ccccc1 | 3 | 6 | -1 | / | / | -4 | / | /
O=C(C(=O)c1cccnc1)c1cccnc1 | 8 | -25 | -3 | 20* | 18 | -11 | -2 | -7
CCOC(=O)c1cn[nH]c1NC(=S)Nc1ccc(OC)cc1 | -128 | 76* | 67* | 65* | 8 | 62* | 65* | 62*
O=C(COC(=O)c1ccc[nH]c1=O)Nc1cc(S(=O)(=O)N2CCCCC2)ccc1Cl | 19 | -11 | -9 | -1 | 12 | 9 | / | /
O=C(COC(=O)COc1ccccc1)NCCC1=CCCCC1 | 19 | 19 | -22 | / | / | -8 | / | /
Cc1ccc(-c2cnn3c(N4CCOCC4)cc(C)nc23)cc1 | -30 | 85* | 26 | 40* | 19 | 73* | 48* | 53*
COc1ccccc1C(=O)NC(=S)Nc1cccnc1Cl | 7 | 95* | 35 | 55* | 11 | 78* | 23* | 12*
C=CCOC(=O)c1sc(NC(=O)c2ccc(OC)cc2)nc1C | -156 | -14 | 1 | 55* | -47 | -40 | 60* | -11
O=C(O)c1cc(N/N=C/c2cccs2)ccc1Cl | / | / | / | 24* | -253 | / | 67* | 21*
COCOc1cccc(CN2CCC2(C)C(=O)Nc2ccc(OC)c(OC)c2)c1 (stereo not drawn) | 0 | 9 | -10 | / | / | 9 | / | /
COC1=C/C(=C/c2c(O)c(C#N)c3ccccn23)C=CC1=O | 10 | 1 | -18 | 26* | -12 | 12 | 0 | -1
Cc1ccsc1C(=O)N1CCC1(C)C(=O)NCc1cccnc1 (stereo not drawn) | 11 | 5 | -14 | / | / | 9 | / | /
CC(C)COC(=O)N1CCCCC1c1cc(C(=O)NCc2ccc(F)cc2)no1 (stereo not drawn) | 18 | 2 | 6 | / | / | -6 | / | /
O=C(CSc1nnc2ccc(-c3ccncc3)nn12)c1cccs1 | 0 | -7 | -8 | 66* | 15 | 3 | -6 | -12
COc1ccc(-c2nc(CN3CCCCC3CCc3ccccn3)c(C)o2)cc1 (stereo not drawn) | 1 | 17 | 17 | 4 | 2 | -10 | / | /
CC1=C(C(=O)NCc2ccc3c(c2)OCO3)C2(CCC(C)CC2)OC1=O (stereo not drawn) | -5 | -8 | -3 | 57* | 3 | -5 | -7 | -10
Cc1nnc(NC(=O)c2sc3ccccc3c2Cl)s1 | -90 | 46 | 87* | 18* | 9 | -21 | 35* | 18*
C=CCn1c(C)cc(C(=O)COC(=O)CNC(=O)c2ccccc2)c1C | -23 | 89* | 0 | 17* | -31 | 85* | 6 | 29*
COc1ccc(C)cc1NC(=O)COC(=O)c1c(-c2ccccc2)noc1C | -4 | 6 | -2 | / | / | 17 | / | /
CC(C)OC(=O)c1sc2nc(-c3ccccc3)ccc2c1N | -91 | 91* | 54* | 44* | 1 | 80* | 54* | 52*
COc1ccc(S(=O)(=O)N2CCOCC2)cc1NC(=O)CCCSc1ccccc1 | 19 | 2 | 3 | / | / | 6 | / | /
COc1ccc(C(C[N+](=O)[O-])c2c(C)[nH]n(-c3ccccc3)c2=O)cc1 (stereo not drawn) | 10 | 8 | -18 | 26* | -22 | 20 | 50* | -9
SMILES | HIF-2a inh | TWEAK-Fn14 inh | TRAIL sens C8 | HSP90 inh | aSyn UTR inh | TROY signal inh | HSP90 confirm | luciferase ctr
Fc1ccc(C2Nc3cccc4cccc(c34)N2)cc1 | 32 | 4 | 13 | 1 | 2 | 1 | / | /
CCOc1ccc(Oc2nc(N(CC)CC)nc(N3CCOCC3)n2)nn1 | 7 | -7 | 6 | 17* | -4 | 0 | -7 | -10
O=C(CSc1ccc(F)cc1)N1CCC(c2nc3ccccc3s2)CC1 | -41 | 31 | 0 | 1 | -7 | 19 | / | /
CN1CCN(C2Cc3ccccc3Sc3ccc(Cl)cc32)CC1 (stereo not drawn) | 5 | -6 | 10 | / | / | 13 | / | /
Cc1[nH]c2ccccc2c1C(=O)NS(=O)(=O)Nc1ccc(Cl)cc1 | -2 | 8 | 1 | 18* | -82 | 8 | 1 | -2
Cc1ccc(OCC(=O)OCC(=O)c2c(N)n(C)c(=O)n(C)c2=O)cc1C | 6 | -21 | 13 | 5 | -7 | -12 | / | /
CCCN(CCC)S(=O)(=O)c1ccc(C(=O)Nc2nnc(CSC)o2)cc1 | 0 | 7 | 20 | 0 | 13 | 6 | / | /
Cc1ccc(C(=O)Nc2cccc(-c3ccc(N4CCOCC4)nn3)c2)cc1 | -200 | -28 | 44 | / | -70 | -78 | / | /
Cc1ccc(C(=O)CSc2nnnn2C(C)C)c(C)c1 | 0 | 90* | 21 | 56* | 39 | 53* | 79* | 72*
O=c1c(Cc2ccc(Cl)cc2)c(O)ccn1Cc1cccc(Cl)c1 | 9 | -20 | 3 | 1 | 18 | 44 | / | /
CN(Cc1ccccc1)C(=O)c1ccc(Cc2cn(C)c3ccccc23)nc1 | 1 | -11 | 1 | / | / | 19 | / | /
C=CCOc1c(CNc2cccc(C(=O)O)c2)cccc1OC | -109 | 54* | 10 | 45* | -78 | 9 | 53* | -18
CCN(CC(=O)Nc1ccccc1C(F)(F)F)C(=O)CCS(=O)(=O)c1ccc(Cl)cc1 | -1 | 9 | -3 | / | 3 | -4 | / | /
CSC(=NS(=O)(=O)c1ccccc1)NNC(=O)c1c(-c2c(Cl)cccc2Cl)noc1C | 4 | -18 | 2 | / | / | -2 | / | /
Cc1ccc(CNc2nc3ccccc3s2)s1 | 13 | 80* | 78* | 36* | 78* | 41 | 68* | 61*
CC(C)(C)c1ccc(C(=O)N2CCN(Cc3ccccc3)CC2)cc1 | -14 | 10 | 3 | 22* | 14 | 19 | -3 | -17
CN1CCN(NC(=O)c2cc(-c3cccc(Cl)c3)nc3ccccc23)CC1 | 2 | -17 | -13 | 0 | 0 | -2 | / | /
CS(=O)(=O)c1ccc2nc(NC(=O)c3cccs3)sc2c1 | -25 | 69* | 81* | 18* | / | 34 | 37* | 23*
C[n+]1ccccc1/C=C1\Sc2ccccc2N1CCO | 6 | -6 | -1 | 18* | 5 | -12 | 0 | -2
CCOc1ccccc1Nc1nc(-c2sc(NC(=O)c3ccccc3)nc2C)cs1 | / | / | / | 46* | -5 | / | 25* | -6
Cc1ccc(NC(=O)c2cc(C)n(-c3ccccc3)c2C)cc1 | 54* | 97* | 93* | 75* | 106* | 89* | 85* | 83*

Compound activity (PubChem BioAssay)
